Experimental findings from PubChem BioAssay (NCI) are described below.

This is part of a sample that, as a whole, favours compounds with a hit. Of some 83,000 tested, about 20% had one in any assay.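 Results are percent growth after 48 hours of single-concentration exposure. 100 means growth as in untreated cells, lower positive values show inhibition; negative values down to -100 show cell death.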 Unmarked numbers belong to inactive results. Activity calls are given as the source filed them. Rule for the calls: active = growth percent below 10; inactive = the rest.

Holding throughout (test): NCI-60 one-dose screen, 48 h (100 = growth as untreated, 0 = no growth, -100 = all killed)
What all share (conditions): 10 µM unless noted

Assay [1] concerns T-47D breast.
The subject of assay [2] is BT-549 breast.
Assay [3] relates to MDA-MB-435 melanoma.
Assay [4] has as its system SW-620 colon.
Assay [5] relates to MCF7 breast.
Assay [6] has as its system HCT-116 colon.
Assay [7] concerns HCC-2998 colon.
The test system of assay [8] is KM12 colon.

In the case of `COc1ccc(/C(=N/O)c2cc(F)c(F)c(OC)c2F)cc1O`, the growth is 28.4% in assay [1]; 33.5% in assay [2]; -35.7% (active) in assay [3]; 15.2% in assay [4]; 18.7% in assay [5]; 15.6% in assay [6]. Also, the growth in assay [7] is 42.7%.

For the molecule `CCSc1nnc(Nc2ccc(C(C)C)cc2)s1`, the growth in assay [1] was 78.7%; in assay [2], 103%; in assay [3], 86.7%; in assay [4], 84.1%; in assay [5] it was 95.2%; in assay [6], 72.3%. Besides, the growth was 92.7% in assay [7] and 83.9% in assay [8].

On to `CC[C@]1(O)C[C@@H]2CN(Cc3c([nH]c4ccccc34)[C@@](C(=O)OC)(c3cc4c(cc3OC)N(C)[C@H]3[C@@](O)(C(=O)OC)[C@H](OC(C)=O)[C@]5(CC)[C@@H]6C[C@@H]6CN6CC[C@]43[C@@H]65)C2)C1`, for which the growth in assay [1] was 83.3%; in assay [2], -23.1% (active); in assay [3], -40% (active); in assay [4], 20.6%; in assay [5] it was 14.8%; in assay [6] it was 2.43% (active). Besides, the growth in assay [7] is 7.42% (active); in assay [8], -9.75% (active).

In the case of `COc1ccc(OC)c(C(=O)c2oc3ccc(Br)cc3c2N)c1`, the growth was 37.9% in assay [1]; 27.8% in assay [2]; -64.7% (active) in assay [3]; 16.2% in assay [4]; 15.5% in assay [5]; 16.8% in assay [6]. Moreover, in assay [7], the growth was 36.9%.

Consider `Cc1nn(-c2ccc(Cl)cc2)c(=O)n1CCOc1ccccc1Cl`, for which the growth in assay [1] was 79.5%; in assay [2], 94.4%; in assay [3], 107%; in assay [4], 103%; in assay [5], 98.3%; in assay [6] it was 74%.

With `NC(C(=O)O)C(O)c1ccc(OCc2ccccc2)c(OCc2ccccc2)c1` (centres undefined), the growth in assay [1] was 88.1%; in assay [2], 95%; in assay [3], 102%; in assay [4], 97%; in assay [5], 87.3%; in assay [6], 101%. For the same molecule, the growth in assay [7] is 115%; in assay [8], 100%.

For the molecule `CN(C)CCCNC(=O)C(c1ccccc1)c1ccccc1`, the growth in assay [1] was 87.9%; in assay [2], 106%; in assay [3], 108%; in assay [4] it was 100%; in assay [5], 96.3%; in assay [6], 94.3%. In addition, the growth in assay [7] is 99.1%.

Take `COc1cc(NC(=O)CSc2nc3ccc(C)cc3c(=O)n2-c2ccccc2)cc(OC)c1OC`: the growth is 81.7% in assay [1]; 79.8% in assay [2]; 47.5% in assay [3]; 87.6% in assay [4]; 91.1% in assay [5]; 87% in assay [6]. The growth in assay [7] was 97.5%.

In the case of `Cc1ccc(C2=NN(c3ccc(S(=O)(=O)NC(=O)NCc4ccccc4)cc3)C(c3ccc(N(C)C)cc3)C2)c(C)c1` (centres undefined), the growth in assay [1] was 47.3%; in assay [2], 40.9%; in assay [3] it was 1% (active); in assay [4] it was 59.5%; in assay [5], 28.9%; in assay [6], 39.7%. Besides, the growth in assay [7] is 27.7%; in assay [8], 34.5%.

As for `CCC(c1ccc(OC)cc1)C(CC)c1ccc(O)c(CN2CCCC2)c1` (centres undefined), the growth was -33% (active) in assay [1]; 2.58% (active) in assay [2]; -31.6% (active) in assay [3]; 0.333% (active) in assay [4]; -44.4% (active) in assay [5]; 35.9% in assay [6]. In addition, in assay [7], the growth is -83% (active).

As to `COc1ccc(C(=O)c2cc(OC)c(OC)c(OC)c2)cc1/C=C/C(=O)c1ccc(O)cc1`, the growth in assay [1] was 37.3%; in assay [2], 7.62% (active); in assay [3] it was 18.9%; in assay [4], -24.1% (active); in assay [5] it was 12.1%; in assay [6], -23.2% (active). For the same molecule, the growth in assay [7] was -22.4% (active).

Consider `O=C1CCCCN1CCCCC#Cc1ccccc1C#Cc1ccccn1`, for which the growth in assay [1] was 92.9%; in assay [2], 117%; in assay [3], 98.1%; in assay [4] it was 103%; in assay [5] it was 109%; in assay [6] it was 106%. For the same molecule, in assay [7], the growth is 88.5%.

For the molecule `O=C(Nc1ccc(I)cc1)c1cccc([N+](=O)[O-])c1O`, the growth is 9.64% (active) in assay [1]; 4.69% (active) in assay [2]; 14.2% in assay [3]; 21.7% in assay [4]; 7.91% (active) in assay [5]; 8.14% (active) in assay [6]. The results for the growth in assay [7] and in assay [8] were 19.9% and 14.1%, respectively.

Take `CCC1CCc2nc3sc(C(=O)Nc4ccccc4F)c(N)c3cc2C1` (centres undefined): the growth in assay [1] was 87.4%; in assay [2], 76%; in assay [3] it was -15.5% (active); in assay [4] it was 36.4%; in assay [5] it was 18.9%; in assay [6] it was 63.8%. Further, the growth in assay [7] was 91.6%; in assay [8] it was 35.3%.

Regarding `CC(=O)c1cc(C(=O)c2ccc3c(c2)Sc2ccccc2N3)c2cc(C)ccn12`, the growth in assay [1] was 61.7%; in assay [2], -13.9% (active); in assay [3] it was -19.7% (active); in assay [4] it was 22.4%; in assay [5], 10.8%; in assay [6], -23.6% (active). Further, the growth in assay [7] was 23.2%.

On to `CC(=O)Nc1nc(C(=O)N2N=C(C)/C(=C/c3ccccc3)C2=O)cs1`, for which the growth in assay [1] is 98.6%; in assay [2], 107%; in assay [3], 106%; in assay [4], 107%; in assay [5], 95.9%; in assay [6], 98.3%. Also, the growth in assay [7] is 104%.

For the molecule `COc1cc2nc(Cl)nc(NCCO)c2cc1OC`, the growth in assay [1] was 101%; in assay [2], 112%; in assay [3] it was 106%; in assay [4] it was 104%; in assay [5], 100%; in assay [6], 113%. In addition, in assay [7], the growth is 102%.
